{"source": "a collection of fitness landscapes (doi:10.1016/j.celrep.2020.107928)", "parents": {"B1": {"name": "Caulobacter ParB omega fusion; a variant is named by its letters at X, in order, B8GW30 (parent)", "chain": "MESVVVGEPGMSEGRRGLGRGLSALLGEVDAAPAQAPGEQLGGSREAPIEILQRNPDQPRRTFREEDLEDLSNSIREKGVLQPILVRPSPDTAGEYQIVAGERAWRAAQRAGLKTVPIMVRELDDLAVLEIGIIENVQRADLNVLEEALSYKVLMEKFERTQENIAQTIGKSXSHVANXMRLLXLPDEVQSYLVSGELTAXHARAIAAAADPVALAKQIIEGGLSVRETEALARKAPNLSAGKSKGGRPPRVKDTDTQALESDLSSVLGLDVSIDHRGSTGTLTITYATLEQLDDLCNRLTRGI"}}, "note": "Whole data set: some 81,000 sequences, median “one-hybrid fitness for binding parS DNA” near -0.17, cut for the highest 2% near 0.51. Shown is part of a subset that was picked to be rich in the highest values."}
{"variants_of": "B1", "experiment": "one-hybrid fitness for binding parS DNA (scaled: cognate 1, non-cognate 0); higher = stronger binding", "settings": "with parS DNA site", "method_in_brief": "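Bacterial one-hybrid selection in E. coli USO rpoZ- hisB- pyrF- with a HIS3 reporter carrying the site 19 bp from the promoter, screening Caulobacter ParB libraries with four specificity codons randomised (NNS). Cells grew 48 hours at 37°C on M9-minus-histidine plus 0.1 mM IPTG and 5 mM 3-AT. Plasmids before and after selection were Illumina-sequenced, three replicate libraries pooled, and variants under 10 reads dropped. Fitness is the log change in variant-to-wild-type read ratio, rescaled to cognate 1, non-cognate 0.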"}
{"variant": "APMD", "one-hybrid fitness for binding parS DNA": "≤ 0.2"}
{"variant": "RKQD", "one-hybrid fitness for binding parS DNA": "≤ 0.2"}
{"variant": "RLQS", "one-hybrid fitness for binding parS DNA": 1}
{"variant": "RKQS", "one-hybrid fitness for binding parS DNA": 0.793}
{"variant": "RKQN", "one-hybrid fitness for binding parS DNA": 0.3}
{"variant": "RLQH", "one-hybrid fitness for binding parS DNA": 0.324}
{"variant": "RLQP", "one-hybrid fitness for binding parS DNA": 0.206}
{"variant": "ERKR", "one-hybrid fitness for binding parS DNA": "≤ 0.2"}
{"variant": "LEPN", "one-hybrid fitness for binding parS DNA": "≤ 0.2"}
{"variant": "CCRD", "one-hybrid fitness for binding parS DNA": "≤ 0.2"}
{"variant": "QNCR", "one-hybrid fitness for binding parS DNA": "≤ 0.2"}
{"variant": "RQKH", "one-hybrid fitness for binding parS DNA": 0.269}
{"variant": "RQKN", "one-hybrid fitness for binding parS DNA": 0.433}
{"variant": "RQVG", "one-hybrid fitness for binding parS DNA": 0.88}
{"variant": "RQKG", "one-hybrid fitness for binding parS DNA": 0.939}
{"variant": "RQVQ", "one-hybrid fitness for binding parS DNA": "≤ 0.2"}
{"variant": "RQVK", "one-hybrid fitness for binding parS DNA": "≤ 0.2"}
{"variant": "WNHS", "one-hybrid fitness for binding parS DNA": "≤ 0.2"}
{"variant": "KAIM", "one-hybrid fitness for binding parS DNA": "≤ 0.2"}
{"variant": "IGNS", "one-hybrid fitness for binding parS DNA": "≤ 0.2"}
{"variant": "NFGS", "one-hybrid fitness for binding parS DNA": "≤ 0.2"}
{"variant": "GEDR", "one-hybrid fitness for binding parS DNA": "≤ 0.2"}
{"variant": "QFAT", "one-hybrid fitness for binding parS DNA": "≤ 0.2"}
{"variant": "GTTA", "one-hybrid fitness for binding parS DNA": "≤ 0.2"}
{"variant": "ATEM", "one-hybrid fitness for binding parS DNA": "≤ 0.2"}
{"variant": "RTRM", "one-hybrid fitness for binding parS DNA": 0.517}
{"variant": "RTDM", "one-hybrid fitness for binding parS DNA": 0.289}
{"variant": "RSKM", "one-hybrid fitness for binding parS DNA": 0.378}
{"variant": "RTYM", "one-hybrid fitness for binding parS DNA": 0.341}
{"variant": "RTKM", "one-hybrid fitness for binding parS DNA": 0.594}
{"variant": "RTVM", "one-hybrid fitness for binding parS DNA": 0.315}
{"variant": "TLKA", "one-hybrid fitness for binding parS DNA": "≤ 0.2"}
{"variant": "TQQG", "one-hybrid fitness for binding parS DNA": "≤ 0.2"}
{"variant": "HCKF", "one-hybrid fitness for binding parS DNA": "≤ 0.2"}
{"variant": "YAFG", "one-hybrid fitness for binding parS DNA": "≤ 0.2"}
{"variant": "KYYR", "one-hybrid fitness for binding parS DNA": "≤ 0.2"}
{"variant": "ILTL", "one-hybrid fitness for binding parS DNA": "≤ 0.2"}
{"variant": "RHSN", "one-hybrid fitness for binding parS DNA": 0.379}
{"variant": "RISN", "one-hybrid fitness for binding parS DNA": 0.454}
{"variant": "RCSD", "one-hybrid fitness for binding parS DNA": "≤ 0.2"}
{"variant": "RISS", "one-hybrid fitness for binding parS DNA": 0.992}
{"variant": "RCSS", "one-hybrid fitness for binding parS DNA": 0.978}
{"variant": "RHSS", "one-hybrid fitness for binding parS DNA": 0.912}
{"variant": "RMSH", "one-hybrid fitness for binding parS DNA": "≤ 0.2"}
{"variant": "RMSS", "one-hybrid fitness for binding parS DNA": 0.977}
{"variant": "RHSP", "one-hybrid fitness for binding parS DNA": "≤ 0.2"}
{"variant": "RISD", "one-hybrid fitness for binding parS DNA": "≤ 0.2"}
{"variant": "RPSS", "one-hybrid fitness for binding parS DNA": "≤ 0.2"}
{"variant": "RMSD", "one-hybrid fitness for binding parS DNA": "≤ 0.2"}
{"variant": "AKPM", "one-hybrid fitness for binding parS DNA": "≤ 0.2"}
{"variant": "LGTM", "one-hybrid fitness for binding parS DNA": "≤ 0.2"}
{"variant": "TQKH", "one-hybrid fitness for binding parS DNA": "≤ 0.2"}
{"variant": "LPSR", "one-hybrid fitness for binding parS DNA": "≤ 0.2"}
{"variant": "NDSK", "one-hybrid fitness for binding parS DNA": "≤ 0.2"}
{"variant": "CAPL", "one-hybrid fitness for binding parS DNA": "≤ 0.2"}
{"variant": "RWPN", "one-hybrid fitness for binding parS DNA": "≤ 0.2"}
{"variant": "SQSF", "one-hybrid fitness for binding parS DNA": "≤ 0.2"}
{"variant": "PHLE", "one-hybrid fitness for binding parS DNA": "≤ 0.2"}
{"variant": "GVSS", "one-hybrid fitness for binding parS DNA": "≤ 0.2"}
{"variant": "LVRT", "one-hybrid fitness for binding parS DNA": "≤ 0.2"}
{"variant": "RKSS", "one-hybrid fitness for binding parS DNA": 0.811}
{"variant": "RASN", "one-hybrid fitness for binding parS DNA": 0.435}
{"variant": "RKSN", "one-hybrid fitness for binding parS DNA": 0.296}
{"variant": "RFSS", "one-hybrid fitness for binding parS DNA": 1.01}
{"variant": "RASH", "one-hybrid fitness for binding parS DNA": 0.225}
{"variant": "RASS", "one-hybrid fitness for binding parS DNA": 1}
{"variant": "RFSH", "one-hybrid fitness for binding parS DNA": "≤ 0.2"}
{"variant": "FMSQ", "one-hybrid fitness for binding parS DNA": 0.554}
{"variant": "RFSP", "one-hybrid fitness for binding parS DNA": "≤ 0.2"}
{"variant": "FMSS", "one-hybrid fitness for binding parS DNA": "≤ 0.2"}
{"variant": "FMSD", "one-hybrid fitness for binding parS DNA": "≤ 0.2"}
{"variant": "RKSP", "one-hybrid fitness for binding parS DNA": "≤ 0.2"}
{"variant": "IYTS", "one-hybrid fitness for binding parS DNA": "≤ 0.2"}
{"variant": "TWRH", "one-hybrid fitness for binding parS DNA": "≤ 0.2"}
{"variant": "GPLA", "one-hybrid fitness for binding parS DNA": "≤ 0.2"}
{"variant": "YVAM", "one-hybrid fitness for binding parS DNA": "≤ 0.2"}
{"variant": "RYVW", "one-hybrid fitness for binding parS DNA": 0.209}
{"variant": "HRKW", "one-hybrid fitness for binding parS DNA": "≤ 0.2"}
{"variant": "RSSD", "one-hybrid fitness for binding parS DNA": "≤ 0.2"}
{"variant": "RSSP", "one-hybrid fitness for binding parS DNA": "≤ 0.2"}
{"variant": "RSSS", "one-hybrid fitness for binding parS DNA": 0.99}
{"variant": "YNTS", "one-hybrid fitness for binding parS DNA": "≤ 0.2"}
{"variant": "RPGT", "one-hybrid fitness for binding parS DNA": "≤ 0.2"}
{"variant": "REGT", "one-hybrid fitness for binding parS DNA": 0.201}
{"variant": "RDGT", "one-hybrid fitness for binding parS DNA": "≤ 0.2"}
{"variant": "RGGT", "one-hybrid fitness for binding parS DNA": 0.493}
{"variant": "RSGT", "one-hybrid fitness for binding parS DNA": 0.91}
{"variant": "RCGT", "one-hybrid fitness for binding parS DNA": 0.882}
{"variant": "TFAS", "one-hybrid fitness for binding parS DNA": "≤ 0.2"}
{"variant": "AMCN", "one-hybrid fitness for binding parS DNA": "≤ 0.2"}
{"variant": "LFSE", "one-hybrid fitness for binding parS DNA": "≤ 0.2"}
{"variant": "CKQG", "one-hybrid fitness for binding parS DNA": "≤ 0.2"}
{"variant": "NSAT", "one-hybrid fitness for binding parS DNA": "≤ 0.2"}
{"variant": "RQVR", "one-hybrid fitness for binding parS DNA": "≤ 0.2"}
{"variant": "RQKR", "one-hybrid fitness for binding parS DNA": "≤ 0.2"}
{"variant": "RQKC", "one-hybrid fitness for binding parS DNA": 0.926}
{"variant": "RQVF", "one-hybrid fitness for binding parS DNA": "≤ 0.2"}
{"variant": "RQKK", "one-hybrid fitness for binding parS DNA": "≤ 0.2"}
{"variant": "RQVC", "one-hybrid fitness for binding parS DNA": 0.828}
{"variant": "RWDM", "one-hybrid fitness for binding parS DNA": "≤ 0.2"}
{"variant": "RWNC", "one-hybrid fitness for binding parS DNA": 0.79}
{"variant": "RWDC", "one-hybrid fitness for binding parS DNA": 0.635}
{"variant": "RWDY", "one-hybrid fitness for binding parS DNA": 0.264}
{"variant": "RWNR", "one-hybrid fitness for binding parS DNA": "≤ 0.2"}
{"variant": "RWNM", "one-hybrid fitness for binding parS DNA": 0.221}
{"variant": "GKCT", "one-hybrid fitness for binding parS DNA": "≤ 0.2"}
{"variant": "STTT", "one-hybrid fitness for binding parS DNA": "≤ 0.2"}
{"variant": "WKGT", "one-hybrid fitness for binding parS DNA": "≤ 0.2"}
{"variant": "SGKS", "one-hybrid fitness for binding parS DNA": "≤ 0.2"}
{"variant": "RITI", "one-hybrid fitness for binding parS DNA": "≤ 0.2"}
{"variant": "RAIH", "one-hybrid fitness for binding parS DNA": "≤ 0.2"}
{"variant": "RAPG", "one-hybrid fitness for binding parS DNA": 0.569}
{"variant": "RDPG", "one-hybrid fitness for binding parS DNA": "≤ 0.2"}
{"variant": "RAIF", "one-hybrid fitness for binding parS DNA": "≤ 0.2"}
{"variant": "RPPG", "one-hybrid fitness for binding parS DNA": "≤ 0.2"}
{"variant": "RAPD", "one-hybrid fitness for binding parS DNA": "≤ 0.2"}
{"variant": "RCPG", "one-hybrid fitness for binding parS DNA": 0.81}
{"variant": "RAPH", "one-hybrid fitness for binding parS DNA": "≤ 0.2"}
{"variant": "RAIG", "one-hybrid fitness for binding parS DNA": 0.871}
{"variant": "NVNI", "one-hybrid fitness for binding parS DNA": "≤ 0.2"}
{"variant": "DVVY", "one-hybrid fitness for binding parS DNA": "≤ 0.2"}
{"variant": "LLTC", "one-hybrid fitness for binding parS DNA": "≤ 0.2"}
{"variant": "GHGR", "one-hybrid fitness for binding parS DNA": "≤ 0.2"}
{"variant": "HSMG", "one-hybrid fitness for binding parS DNA": "≤ 0.2"}
{"variant": "RQEF", "one-hybrid fitness for binding parS DNA": 0.206}
{"variant": "ATMR", "one-hybrid fitness for binding parS DNA": "≤ 0.2"}
{"variant": "RCAP", "one-hybrid fitness for binding parS DNA": "≤ 0.2"}
{"variant": "RSAP", "one-hybrid fitness for binding parS DNA": "≤ 0.2"}
{"variant": "RSAD", "one-hybrid fitness for binding parS DNA": "≤ 0.2"}
{"variant": "RCAS", "one-hybrid fitness for binding parS DNA": 1.01}
{"variant": "RPAS", "one-hybrid fitness for binding parS DNA": "≤ 0.2"}
{"variant": "RSAS", "one-hybrid fitness for binding parS DNA": 0.998}
{"variant": "NQVG", "one-hybrid fitness for binding parS DNA": "≤ 0.2"}
{"variant": "TRNP", "one-hybrid fitness for binding parS DNA": "≤ 0.2"}
{"variant": "TIYS", "one-hybrid fitness for binding parS DNA": "≤ 0.2"}
{"variant": "IDLD", "one-hybrid fitness for binding parS DNA": "≤ 0.2"}
{"variant": "SILM", "one-hybrid fitness for binding parS DNA": "≤ 0.2"}
{"variant": "LWSP", "one-hybrid fitness for binding parS DNA": "≤ 0.2"}
{"variant": "SLKT", "one-hybrid fitness for binding parS DNA": "≤ 0.2"}
{"variant": "GRNC", "one-hybrid fitness for binding parS DNA": "≤ 0.2"}
{"variant": "RPYS", "one-hybrid fitness for binding parS DNA": "≤ 0.2"}
{"variant": "RSRN", "one-hybrid fitness for binding parS DNA": 0.416}
{"variant": "RSRS", "one-hybrid fitness for binding parS DNA": 0.913}
{"variant": "RCRD", "one-hybrid fitness for binding parS DNA": "≤ 0.2"}
{"variant": "RSRD", "one-hybrid fitness for binding parS DNA": "≤ 0.2"}
{"variant": "RCRS", "one-hybrid fitness for binding parS DNA": 0.877}
{"variant": "RPRS", "one-hybrid fitness for binding parS DNA": "≤ 0.2"}
{"variant": "RCYP", "one-hybrid fitness for binding parS DNA": "≤ 0.2"}
{"variant": "RCYS", "one-hybrid fitness for binding parS DNA": 1}
{"variant": "SCVM", "one-hybrid fitness for binding parS DNA": "≤ 0.2"}
{"variant": "FTPD", "one-hybrid fitness for binding parS DNA": "≤ 0.2"}
{"variant": "ALCC", "one-hybrid fitness for binding parS DNA": "≤ 0.2"}
{"variant": "WPLG", "one-hybrid fitness for binding parS DNA": "≤ 0.2"}
